In the supplement of paper PMC6555819 one finds PBM binding z-score data, which are given here for 17 sequences.

Assay in all cases: PBM binding z-score (relative to random genomic background probes); higher = stronger binding; sequences stand for … in GC…GCGATTGACAGCGTAGAATGAAGG
In test [1] the test system is RARb homodimer (NR concentration 270 nM). In short, it runs like this:
(§1)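 Ligand-free nuclear receptor dimers were bound for 1 h to custom Agilent 4×180K protein-binding microarrays. Detection used antibodies against each partner (one per run). Binding z-scores rest on regression-normalized fluorescence, with random background probes as the reference.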

Test [2] relates to RARg:RXRa (NR concentration 270 nM, RXRa partner concentration 90 nM). In short, it runs like this: as §1
The test system of test [3] is RARg homodimer (NR concentration 270 nM). In short, it runs like this: as §1
In test [4] the test system is RXRa DBDmut IVT, anti-RXR (DBD mutation: RXRa K156A/R161A, NR concentration 90 nM). The gist of the method: as §1
The subject of test [5] is RXRa homodimer (NR concentration 180 nM). The gist of the method: as §1
Test [6] deals with THRa:RXRa (NR concentration 90 nM, RXRa partner concentration 90 nM). The gist of the method:
as §1

Test [7] has as its system THRa homodimer (NR concentration 90 nM). In short, it runs like this:
as §1

Test [8] has as its system VDR homodimer (NR concentration 270 nM). The gist of the method: as §1

Consider CCTGCTAGGTCACTGGTCAGCTAAAGCAGCTCGC, for which the PBM binding z-score in test [1] was 3.08; in test [2], 3.82; in test [3], 4.65; in test [4] it was 1.68; in test [5], 2.59; in test [6] it was 2.7. In addition, the PBM binding z-score was determined as 0.97 in test [7] and 0.123 in test [8].

ACTAGCAGGCCAAGGGTCACCCAAGATTAGTCCG: the PBM binding z-score came out at 3.96 in test [1]; 4.79 in test [2]; 4.32 in test [3]; 0.27 in test [4]; 4.91 in test [5]; 3 in test [6]. Moreover, the PBM binding z-score in test [7] is 0.576; in test [8], 0.895.

As to TATACAGGCTCAAAGGCCAGAGTACGAATGTCGA, the PBM binding z-score in test [1] was 0.737; in test [2], 0.637; in test [3] it was 0.897; in test [4], -0.662; in test [5] it was 0.521; in test [6], -0.176. Besides, the PBM binding z-score in test [7] was -0.638; in test [8], 0.383.

Consider TCTAATAGTTGATTAGGGCAACCGAAACAGCGGA, for which the PBM binding z-score turned out to be 0.599 in test [1]; 0.338 in test [2]; 0.66 in test [3]; 0.755 in test [4]; 0.708 in test [5]; 0.551 in test [6]. Also, the PBM binding z-score is -0.0484 in test [7] and -0.0344 in test [8].

Consider GCGACTGGGGCATCAGCCGGTTACCATAACTTAA, for which the PBM binding z-score in test [1] is 0.131; in test [2], 0.11; in test [3], 0.063; in test [4], -0.636; in test [5], -0.543; in test [6], -0.0849. Besides, the figures for the PBM binding z-score in test [7] and in test [8] were -0.579 and -0.974, respectively.

Take TCTCGGAGGAGACGAAAGGTCAGAGCTCGACATC: the PBM binding z-score is 4.19 in test [1]; 3.79 in test [2]; 3.46 in test [3]; 0.134 in test [4]; 4.08 in test [5]; 2.42 in test [6]. Moreover, the PBM binding z-score is 0.0723 in test [7] and 0.0625 in test [8].

Turning to CCTAGCAGGCCCATCTGGGTCACTCAAGGCTTGA, the PBM binding z-score was 1.64 in test [1]; 0.5 in test [2]; 0.267 in test [3]; -1.2 in test [4]; 0.768 in test [5]; 2.23 in test [6]. Also, the figures for the PBM binding z-score in test [7] and in test [8] were 0.0226 and -0.0686, respectively.

On to CGTCCAAGGTCAAAGGAGGTCAGTGAAGACAGAT, for which the PBM binding z-score in test [1] amounted to 5.57; in test [2] it was 6.67; in test [3], 7.08; in test [4], 3.52; in test [5] it was 6.32; in test [6] it was 5.42. In addition, the PBM binding z-score in test [7] was 2.98; in test [8], 4.01.

Consider GCTGCTAGGTCAACTGATGATCAGCTAAAGCTCG, for which the PBM binding z-score in test [1] amounted to 3.3; in test [2], 4.46; in test [3] it was 5.15; in test [4], 1.46; in test [5] it was 2.75; in test [6], 2.85. The PBM binding z-score in test [7] is 0.808; in test [8], -0.0271.

As for CTACCATGGTGAACAAGGTCGTTGATTACTATTC, the PBM binding z-score in test [1] amounted to 1.04; in test [2], 0.598; in test [3], 0.184; in test [4] it was 0.982; in test [5] it was 0.913; in test [6] it was 1.99. Moreover, the PBM binding z-score in test [7] came out at 1.1; in test [8] it was 1.41.

Take GTACGAAGGTGAATAGGTCGTTGATGAGTAGGCG: the PBM binding z-score in test [1] was 1.82; in test [2], 2.78; in test [3] it was 1.4; in test [4], -0.12; in test [5], 1.81; in test [6], 0.742. The figures for the PBM binding z-score in test [7] and in test [8] were -0.401 and 0.0149, respectively.

For the sequence TTACCAAGGTGAAAGGTCGTTGTTGCACGCCTTG, the PBM binding z-score stood at 2.51 in test [1]; 3.79 in test [2]; 1.79 in test [3]; 0.868 in test [4]; 5.4 in test [5]; 3.45 in test [6]. The values for the PBM binding z-score in test [7] and in test [8] were 1.38 and 1.08, respectively.

GATACAGGGTCAGCTAGAGGCGAGAGTATGGAAA: the PBM binding z-score in test [1] came out at 2.7; in test [2], 5.04; in test [3], 4.34; in test [4] it was 1.57; in test [5], 4.51; in test [6] it was 2.79. Moreover, the PBM binding z-score in test [7] stood at 0.319; in test [8] it was 0.871.

For the sequence AGAACAAGGGCACGCTGAGTTGATAGCAGAGTAG, the PBM binding z-score in test [1] came out at 1.11; in test [2], 1.6; in test [3], 1.99; in test [4] it was 1.22; in test [5], 0.942; in test [6] it was 1.28. Further, the PBM binding z-score is -0.108 in test [7] and 1.07 in test [8].

For the sequence ATCTCTAGGTAAGACTGAGTTCAGTGAAGAACGC, the PBM binding z-score in test [1] was 1.05; in test [2], 0.569; in test [3] it was 0.377; in test [4], 1.38; in test [5], 0.265; in test [6], 1.25. Besides, the PBM binding z-score in test [7] was found to be 0.797; in test [8], 3.47.

As to GGAACGAGGGCATTAGAGTTGATAGCATGGCGAT, the PBM binding z-score came to 0.848 in test [1]; 1.11 in test [2]; 1.65 in test [3]; 2.84 in test [4]; 0.695 in test [5]; 2 in test [6]. Further, the PBM binding z-score in test [7] is -0.303; in test [8], 2.49.

In the case of GCGAATGGGGCATCAGCAGGTTACCATAACTTAA, the PBM binding z-score is 0.462 in test [1]; 0.664 in test [2]; 0.351 in test [3]; 0.119 in test [4]; 0.257 in test [5]; 0.795 in test [6]. Moreover, the PBM binding z-score was 0.03 in test [7] and -0.224 in test [8].
